# From PMC7862700, “An all-to-all approach to the identification of sequence-specific readers for epigenetic DNA modifications on cytosine”
# Legend:
# Experiment in all cases: DAPPL (digital affinity profiling via proximity ligation, sequencing); 10 mM Tris-HCl pH 7.5, 50 mM NaCl, 1 mM DTT, 4% glycerol, room temperature, 30 min; GST-TFs on glutathione beads, 16-mer random dsDNA library, 0.1% formaldehyde crosslink after washing; high values mean tight binding
# Conditions in all cases: protein: recombinant; tags: N-terminal GST; dsDNA, one strand shown
# FLI1 = target: T1, FLI1 (Homo sapiens, UniProt Q01543 1-452)
# T1 sequence: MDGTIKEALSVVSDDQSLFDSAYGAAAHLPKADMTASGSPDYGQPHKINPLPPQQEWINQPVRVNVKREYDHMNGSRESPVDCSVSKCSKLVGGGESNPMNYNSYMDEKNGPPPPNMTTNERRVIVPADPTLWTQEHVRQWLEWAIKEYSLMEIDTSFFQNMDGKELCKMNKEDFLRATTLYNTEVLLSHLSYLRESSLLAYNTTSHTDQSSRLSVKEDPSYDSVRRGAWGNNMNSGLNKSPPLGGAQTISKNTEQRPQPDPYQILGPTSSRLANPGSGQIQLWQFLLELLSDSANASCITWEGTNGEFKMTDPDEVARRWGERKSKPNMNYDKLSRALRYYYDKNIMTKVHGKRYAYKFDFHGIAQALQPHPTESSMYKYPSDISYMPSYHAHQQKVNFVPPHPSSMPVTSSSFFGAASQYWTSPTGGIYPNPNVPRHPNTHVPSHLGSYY
# In short: (§1)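 After expression in yeast as GST fusions, human transcription factors were bound to glutathione beads, DNA-barcoded and mixed with a tag-only sample. The pools were incubated with 200 nmole of a 16-mer random double-stranded DNA library in Tris/NaCl/DTT/glycerol buffer (30 min, room temperature), washed and crosslinked with 0.1% formaldehyde. Proximity ligation with BsaI/T4 ligase ran for 1 h at 37 °C, before PCR amplification and sequencing on an Illumina NextSeq500. Binding signal is a hexamer's read frequency for a factor divided by its frequency for the tag-only sample.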
# ELK1 = target: T2, ELK1 (Homo sapiens, UniProt P19419 1-428)
# T2 sequence: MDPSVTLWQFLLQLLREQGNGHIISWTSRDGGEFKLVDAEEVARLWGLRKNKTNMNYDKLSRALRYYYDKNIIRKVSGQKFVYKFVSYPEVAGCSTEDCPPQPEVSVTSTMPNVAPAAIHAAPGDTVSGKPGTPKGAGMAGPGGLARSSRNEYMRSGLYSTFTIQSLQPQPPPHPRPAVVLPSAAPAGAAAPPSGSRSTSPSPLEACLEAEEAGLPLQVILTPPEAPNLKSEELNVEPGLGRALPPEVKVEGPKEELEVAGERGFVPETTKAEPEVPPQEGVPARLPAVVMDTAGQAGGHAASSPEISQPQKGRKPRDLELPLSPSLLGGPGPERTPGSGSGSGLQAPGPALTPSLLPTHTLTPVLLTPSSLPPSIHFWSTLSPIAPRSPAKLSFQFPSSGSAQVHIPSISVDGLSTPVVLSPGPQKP
# In short: as §1
# GABPA = target: T3, GABPA (Homo sapiens, UniProt Q06546 1-454)
# T3 sequence: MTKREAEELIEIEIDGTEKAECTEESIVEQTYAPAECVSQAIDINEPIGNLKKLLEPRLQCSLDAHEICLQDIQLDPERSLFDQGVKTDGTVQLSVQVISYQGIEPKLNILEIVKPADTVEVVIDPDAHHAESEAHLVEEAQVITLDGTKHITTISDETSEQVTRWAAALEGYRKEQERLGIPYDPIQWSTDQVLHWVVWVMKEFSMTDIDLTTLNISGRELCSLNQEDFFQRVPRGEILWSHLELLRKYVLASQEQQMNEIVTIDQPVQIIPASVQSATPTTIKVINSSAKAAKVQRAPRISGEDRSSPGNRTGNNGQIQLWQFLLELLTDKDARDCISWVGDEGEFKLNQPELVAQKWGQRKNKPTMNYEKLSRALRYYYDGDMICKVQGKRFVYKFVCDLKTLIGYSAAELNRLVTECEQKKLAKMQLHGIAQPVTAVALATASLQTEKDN
# In short: as §1
# ERG = target: T4, ERG (Homo sapiens, UniProt P11308 1-479)
# T4 sequence: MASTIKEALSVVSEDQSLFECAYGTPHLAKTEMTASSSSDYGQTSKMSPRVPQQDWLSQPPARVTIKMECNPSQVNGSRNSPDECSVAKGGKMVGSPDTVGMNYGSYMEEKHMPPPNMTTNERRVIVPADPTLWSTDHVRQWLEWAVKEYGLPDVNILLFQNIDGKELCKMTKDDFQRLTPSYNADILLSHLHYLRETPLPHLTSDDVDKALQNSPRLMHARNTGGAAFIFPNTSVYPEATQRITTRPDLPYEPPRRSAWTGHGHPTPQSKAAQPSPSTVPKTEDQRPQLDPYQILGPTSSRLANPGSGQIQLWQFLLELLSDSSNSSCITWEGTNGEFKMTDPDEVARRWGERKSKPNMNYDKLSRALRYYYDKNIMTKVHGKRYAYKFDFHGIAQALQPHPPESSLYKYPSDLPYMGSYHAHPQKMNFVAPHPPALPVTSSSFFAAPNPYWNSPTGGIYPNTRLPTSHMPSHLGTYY
# In short: as §1
# ELF1 = ELF1 (Homo sapiens, UniProt P32519 1-619)
# In short: as §1
# EHF = target: T5, EHF (Homo sapiens, UniProt Q9NZC4 1-300)
# T5 sequence: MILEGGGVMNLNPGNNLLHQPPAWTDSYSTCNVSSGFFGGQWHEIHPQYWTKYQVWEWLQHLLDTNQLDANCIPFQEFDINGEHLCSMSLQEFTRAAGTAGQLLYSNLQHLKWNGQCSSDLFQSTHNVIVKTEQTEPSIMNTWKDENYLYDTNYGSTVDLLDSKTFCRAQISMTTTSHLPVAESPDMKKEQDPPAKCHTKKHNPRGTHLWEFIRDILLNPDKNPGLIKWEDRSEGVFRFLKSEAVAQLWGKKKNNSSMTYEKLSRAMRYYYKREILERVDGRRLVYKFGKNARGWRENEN
# In short: as §1
# SPI1 = SPI1 (Homo sapiens, UniProt P17947 1-270)
# In short: as §1
# FEV = target: T6, FEV (Homo sapiens, UniProt Q99581 1-238)
# T6 sequence: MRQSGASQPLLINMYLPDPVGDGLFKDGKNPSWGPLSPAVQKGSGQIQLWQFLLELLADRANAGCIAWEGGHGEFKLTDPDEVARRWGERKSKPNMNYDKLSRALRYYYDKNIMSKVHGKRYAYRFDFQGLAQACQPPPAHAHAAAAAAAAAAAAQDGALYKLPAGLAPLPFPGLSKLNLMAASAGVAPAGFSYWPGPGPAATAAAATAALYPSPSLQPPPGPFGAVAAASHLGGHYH
# In short: as §1
# ETV5 = ETV5 (Homo sapiens, UniProt P41161 1-510)
# In short: as §1
# SPIC = target: T7, SPIC (Homo sapiens, UniProt Q8N5J4 1-248)
# T7 sequence: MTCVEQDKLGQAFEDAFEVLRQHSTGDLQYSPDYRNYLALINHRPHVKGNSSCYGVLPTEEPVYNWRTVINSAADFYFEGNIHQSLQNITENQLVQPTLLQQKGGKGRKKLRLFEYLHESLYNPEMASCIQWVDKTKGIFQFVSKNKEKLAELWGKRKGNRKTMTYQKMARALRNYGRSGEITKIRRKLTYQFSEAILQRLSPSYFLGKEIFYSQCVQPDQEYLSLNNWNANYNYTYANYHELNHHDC
# In short: as §1
# ELF4 = ELF4 (Homo sapiens, UniProt Q99607 1-663)
# In short: as §1
# ETV1 = ETV1 (Homo sapiens, UniProt P50549 1-477)
# In short: as §1
# ERF = target: T8, ERF (Homo sapiens, UniProt P50548 1-548)
# T8 sequence: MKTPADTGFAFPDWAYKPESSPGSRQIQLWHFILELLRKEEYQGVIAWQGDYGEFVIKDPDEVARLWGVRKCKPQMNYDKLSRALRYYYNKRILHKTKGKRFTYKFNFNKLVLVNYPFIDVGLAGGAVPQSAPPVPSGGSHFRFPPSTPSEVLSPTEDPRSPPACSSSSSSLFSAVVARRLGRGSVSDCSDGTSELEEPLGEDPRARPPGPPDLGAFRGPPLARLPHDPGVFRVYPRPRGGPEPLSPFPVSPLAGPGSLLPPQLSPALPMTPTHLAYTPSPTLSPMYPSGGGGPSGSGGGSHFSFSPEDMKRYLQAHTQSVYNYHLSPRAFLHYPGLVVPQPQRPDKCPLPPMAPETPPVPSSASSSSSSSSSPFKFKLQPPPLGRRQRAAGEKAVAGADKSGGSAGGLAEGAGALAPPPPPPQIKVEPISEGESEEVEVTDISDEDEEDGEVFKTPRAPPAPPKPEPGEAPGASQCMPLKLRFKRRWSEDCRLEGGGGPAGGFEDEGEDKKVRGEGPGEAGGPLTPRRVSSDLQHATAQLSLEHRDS
# In short: as §1
# ETV3L = target: T9, ETV3L (Homo sapiens, UniProt Q6ZN32 1-361)
# T9 sequence: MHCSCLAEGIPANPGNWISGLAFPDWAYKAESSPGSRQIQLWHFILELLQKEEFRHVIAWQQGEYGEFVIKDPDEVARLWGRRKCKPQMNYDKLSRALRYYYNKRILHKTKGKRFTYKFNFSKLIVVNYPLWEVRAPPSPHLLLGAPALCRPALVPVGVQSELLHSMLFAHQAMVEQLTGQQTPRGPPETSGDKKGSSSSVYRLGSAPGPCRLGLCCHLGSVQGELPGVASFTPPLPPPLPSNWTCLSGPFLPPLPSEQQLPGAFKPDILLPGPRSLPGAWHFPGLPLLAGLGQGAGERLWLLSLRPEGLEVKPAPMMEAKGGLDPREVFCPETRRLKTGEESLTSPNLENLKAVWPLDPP
# In short: as §1
# ETS2 = target: T10, ETS2 (Homo sapiens, UniProt P15036 1-469)
# T10 sequence: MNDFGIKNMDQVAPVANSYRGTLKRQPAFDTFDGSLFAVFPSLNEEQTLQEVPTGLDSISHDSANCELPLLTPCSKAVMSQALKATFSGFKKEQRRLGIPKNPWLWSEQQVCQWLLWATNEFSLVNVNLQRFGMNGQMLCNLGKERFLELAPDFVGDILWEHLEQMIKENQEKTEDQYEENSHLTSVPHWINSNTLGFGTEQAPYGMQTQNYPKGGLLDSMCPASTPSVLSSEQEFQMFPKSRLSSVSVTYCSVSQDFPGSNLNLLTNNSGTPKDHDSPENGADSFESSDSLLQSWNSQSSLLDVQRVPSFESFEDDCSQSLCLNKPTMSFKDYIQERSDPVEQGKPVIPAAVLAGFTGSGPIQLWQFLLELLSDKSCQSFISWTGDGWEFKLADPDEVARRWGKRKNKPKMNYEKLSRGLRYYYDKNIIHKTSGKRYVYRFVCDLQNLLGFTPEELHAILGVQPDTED
# In short: as §1
# ETV3 = target: T11, ETV3 (Homo sapiens, UniProt P41162-2 1-143)
# T11 sequence: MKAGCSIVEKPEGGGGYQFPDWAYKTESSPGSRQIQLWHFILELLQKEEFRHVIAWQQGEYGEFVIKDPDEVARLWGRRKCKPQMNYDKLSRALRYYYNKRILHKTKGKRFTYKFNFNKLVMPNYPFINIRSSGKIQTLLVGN
# In short: as §1
# ETV6 = ETV6 (Homo sapiens, UniProt P41212 1-452)
# In short: as §1
# ELF1, sequence (P32519 whole entry): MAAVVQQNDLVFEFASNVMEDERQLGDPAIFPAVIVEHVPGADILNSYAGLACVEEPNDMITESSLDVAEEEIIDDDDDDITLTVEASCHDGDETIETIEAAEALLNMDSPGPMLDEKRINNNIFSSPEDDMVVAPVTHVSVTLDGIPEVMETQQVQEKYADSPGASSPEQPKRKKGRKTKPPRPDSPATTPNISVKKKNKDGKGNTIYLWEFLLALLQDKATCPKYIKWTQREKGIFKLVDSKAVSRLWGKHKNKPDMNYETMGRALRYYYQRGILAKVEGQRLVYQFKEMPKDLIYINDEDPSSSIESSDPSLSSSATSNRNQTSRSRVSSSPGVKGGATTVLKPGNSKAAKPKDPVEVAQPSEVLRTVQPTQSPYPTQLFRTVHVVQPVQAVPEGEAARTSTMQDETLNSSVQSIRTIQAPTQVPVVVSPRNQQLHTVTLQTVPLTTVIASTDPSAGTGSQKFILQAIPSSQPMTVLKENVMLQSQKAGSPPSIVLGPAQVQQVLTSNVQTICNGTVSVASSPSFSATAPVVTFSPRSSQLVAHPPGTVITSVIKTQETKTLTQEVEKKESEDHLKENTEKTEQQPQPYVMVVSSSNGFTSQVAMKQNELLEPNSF
# ETV6, sequence (P41212 whole entry): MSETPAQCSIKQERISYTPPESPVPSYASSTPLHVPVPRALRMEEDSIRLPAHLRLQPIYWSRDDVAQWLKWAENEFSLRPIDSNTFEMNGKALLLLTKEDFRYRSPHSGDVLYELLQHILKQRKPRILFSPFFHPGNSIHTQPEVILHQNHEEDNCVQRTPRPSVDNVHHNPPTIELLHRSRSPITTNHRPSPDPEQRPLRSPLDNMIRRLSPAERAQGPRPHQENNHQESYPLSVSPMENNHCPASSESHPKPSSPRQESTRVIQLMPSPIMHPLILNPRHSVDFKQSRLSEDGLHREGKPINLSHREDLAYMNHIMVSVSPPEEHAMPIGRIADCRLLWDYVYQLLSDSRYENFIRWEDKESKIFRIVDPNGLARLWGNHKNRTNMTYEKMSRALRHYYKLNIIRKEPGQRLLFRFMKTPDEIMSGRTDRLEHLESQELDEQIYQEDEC
# ETV5, sequence (P41161 whole entry): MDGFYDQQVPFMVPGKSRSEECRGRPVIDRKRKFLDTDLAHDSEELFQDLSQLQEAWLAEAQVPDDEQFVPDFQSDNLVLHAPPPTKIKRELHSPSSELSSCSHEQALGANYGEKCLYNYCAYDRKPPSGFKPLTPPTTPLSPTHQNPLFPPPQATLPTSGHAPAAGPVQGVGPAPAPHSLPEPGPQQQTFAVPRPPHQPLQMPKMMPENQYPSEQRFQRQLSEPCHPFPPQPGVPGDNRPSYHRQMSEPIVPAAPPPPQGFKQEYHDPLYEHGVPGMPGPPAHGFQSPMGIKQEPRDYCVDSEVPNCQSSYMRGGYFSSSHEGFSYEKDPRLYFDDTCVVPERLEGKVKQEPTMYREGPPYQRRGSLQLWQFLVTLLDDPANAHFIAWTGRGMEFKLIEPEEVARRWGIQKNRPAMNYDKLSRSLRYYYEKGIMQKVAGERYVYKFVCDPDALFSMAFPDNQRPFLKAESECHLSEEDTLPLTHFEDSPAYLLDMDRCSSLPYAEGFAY
# ELF4, sequence (Q99607 whole entry): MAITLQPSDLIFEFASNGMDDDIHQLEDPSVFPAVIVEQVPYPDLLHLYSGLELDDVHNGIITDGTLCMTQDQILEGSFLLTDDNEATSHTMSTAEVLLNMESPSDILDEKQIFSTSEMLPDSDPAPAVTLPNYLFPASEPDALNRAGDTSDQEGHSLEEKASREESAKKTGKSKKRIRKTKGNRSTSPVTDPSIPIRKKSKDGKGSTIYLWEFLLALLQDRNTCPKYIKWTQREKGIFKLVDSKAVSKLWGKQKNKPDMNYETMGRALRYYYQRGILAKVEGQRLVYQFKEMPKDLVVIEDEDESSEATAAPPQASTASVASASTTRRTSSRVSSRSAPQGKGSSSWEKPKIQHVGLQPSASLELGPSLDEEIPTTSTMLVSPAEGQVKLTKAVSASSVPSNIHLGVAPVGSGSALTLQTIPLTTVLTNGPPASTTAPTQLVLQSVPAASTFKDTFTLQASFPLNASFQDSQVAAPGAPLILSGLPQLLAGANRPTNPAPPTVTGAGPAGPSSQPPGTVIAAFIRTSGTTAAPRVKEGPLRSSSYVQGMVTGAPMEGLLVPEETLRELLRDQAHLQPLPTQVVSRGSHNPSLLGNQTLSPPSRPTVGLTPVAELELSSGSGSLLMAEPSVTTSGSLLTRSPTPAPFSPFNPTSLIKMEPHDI
# ETV1, sequence (P50549 whole entry): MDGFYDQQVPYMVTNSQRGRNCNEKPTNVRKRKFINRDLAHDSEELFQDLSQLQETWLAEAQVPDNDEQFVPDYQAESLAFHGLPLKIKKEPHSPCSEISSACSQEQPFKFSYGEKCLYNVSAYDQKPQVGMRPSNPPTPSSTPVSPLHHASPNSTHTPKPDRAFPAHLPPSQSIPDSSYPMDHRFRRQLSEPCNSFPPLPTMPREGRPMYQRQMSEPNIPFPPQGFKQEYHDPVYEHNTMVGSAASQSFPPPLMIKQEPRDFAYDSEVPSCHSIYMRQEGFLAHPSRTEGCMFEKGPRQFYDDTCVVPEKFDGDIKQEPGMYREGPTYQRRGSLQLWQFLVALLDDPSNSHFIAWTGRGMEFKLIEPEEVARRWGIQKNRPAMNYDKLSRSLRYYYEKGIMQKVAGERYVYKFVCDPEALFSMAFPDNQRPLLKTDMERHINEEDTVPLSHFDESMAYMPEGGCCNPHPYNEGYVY
sequence,measurement,setting,value
GTACGC,binding signal,FLI1,"1.05 fold enrichment (6-mer frequency, TF over GST control)"
same,binding signal,ELK1,"1.03 fold enrichment (6-mer frequency, TF over GST control)"
same,binding signal,GABPA,"1.04 fold enrichment (6-mer frequency, TF over GST control)"
same,binding signal,ERG,"1.09 fold enrichment (6-mer frequency, TF over GST control)"
same,binding signal,ELF1,"1.05 fold enrichment (6-mer frequency, TF over GST control)"
same,binding signal,EHF,"1.03 fold enrichment (6-mer frequency, TF over GST control)"
same,binding signal,SPI1,"1.05 fold enrichment (6-mer frequency, TF over GST control)"
same,binding signal,FEV,"1.1 fold enrichment (6-mer frequency, TF over GST control)"
same,binding signal,ETV5,"1.08 fold enrichment (6-mer frequency, TF over GST control)"
same,binding signal,SPIC,"1.2 fold enrichment (6-mer frequency, TF over GST control)"
same,binding signal,ELF4,"1.05 fold enrichment (6-mer frequency, TF over GST control)"
same,binding signal,ETV1,"1.09 fold enrichment (6-mer frequency, TF over GST control)"
same,binding signal,ERF,"1.05 fold enrichment (6-mer frequency, TF over GST control)"
same,binding signal,ETV3L,"1.11 fold enrichment (6-mer frequency, TF over GST control)"
same,binding signal,ETS2,"1.06 fold enrichment (6-mer frequency, TF over GST control)"
same,binding signal,ETV3,"1.14 fold enrichment (6-mer frequency, TF over GST control)"
same,binding signal,ETV6,"1.07 fold enrichment (6-mer frequency, TF over GST control)"
